Screening data deposited in PubChem by National Center for Advancing Translational Sciences (NCATS).
TGFb inhibitor: qHTS for Inhibitors of TGF-b; HepG2 CAGA-GFP TGF-b/SMAD3 reporter, GFP fluorescence, 18 h; TGF-beta stimulated, 500 pg/mL final; Potency, µM (titrated, usually from 46.1 µM), for inactives: at the highest dose activity, negative = inhibition, actives largely listed as inhibitors; 410,000 tested, 1.2% active; AID 588855, 2011; note: potency is the fitted concentration of half-maximal effect; % is set by controls: 0 for no effect and ±100 for the full control effect; nearly all actives have a fitted effect of over 65% in size
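Smad-responsive CAGA-GFP expression was quantified in HEPG2 cells exposed to compounds and 500 pg/mL final TGF-beta for 18 h at 37 degrees C; unstimulated wells defined full inhibition.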
TDP1 inh: qHTS Assay for Inhibitors of Tyrosyl-DNA Phosphodiesterase (TDP1); recombinant TDP1, AlphaScreen DNA substrate cleavage; Potency, µM (doses to about 130 µM), inactives show top-dose activity change, negative = inhibition, hits mostly inhibitors; Tyrosyl-DNA phosphodiesterase 1 (Homo sapiens), Q9NUW8; 350,000 tested, 0.28% active; AID 485290, 2010; note: potency is the fitted concentration of half-maximal effect; % is set by controls: 0 for no effect and ±100 for the full control effect; nearly all actives have a fitted effect of over 40% in size
Target sequence (Q9NUW8 whole entry, looked up): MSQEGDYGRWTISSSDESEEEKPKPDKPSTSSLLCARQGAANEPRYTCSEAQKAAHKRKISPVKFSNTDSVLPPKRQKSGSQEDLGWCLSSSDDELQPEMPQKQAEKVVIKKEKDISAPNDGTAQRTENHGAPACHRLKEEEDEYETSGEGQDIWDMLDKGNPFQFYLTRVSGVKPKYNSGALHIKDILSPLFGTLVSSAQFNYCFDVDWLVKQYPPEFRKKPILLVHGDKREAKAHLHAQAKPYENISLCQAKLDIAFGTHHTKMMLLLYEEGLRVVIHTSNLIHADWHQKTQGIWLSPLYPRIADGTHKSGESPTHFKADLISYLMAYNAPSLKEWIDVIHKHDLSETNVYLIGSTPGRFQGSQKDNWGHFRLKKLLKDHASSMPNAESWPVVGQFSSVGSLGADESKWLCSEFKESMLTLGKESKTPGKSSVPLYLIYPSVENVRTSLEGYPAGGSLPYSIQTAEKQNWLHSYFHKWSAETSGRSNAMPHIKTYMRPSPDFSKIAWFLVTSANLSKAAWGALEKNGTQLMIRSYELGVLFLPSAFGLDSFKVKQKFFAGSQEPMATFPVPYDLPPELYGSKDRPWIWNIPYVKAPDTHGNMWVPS
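E. coli-derived human Tdp1, 1 nM final. Cpd preinc 15 min RT; substrate 15 nM final, 5 min RT; AS bead mix 10 ug/ml final, 10 min RT. Signal loss = tyrosine-FITC cleavage. No-enzyme wells = max signal.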
TDP1 cell CPT: qHTS for Inhibitors of human tyrosyl-DNA phosphodiesterase 1 (TDP1): qHTS in cells in presence of CPT | chicken DT40 Tdp1-/-;hTDP1 cells + 20 nM CPT, ATP luminescence, 48 h | Potency, µM (highest dose often 46.2 µM), without a hit: at the highest dose activity change, negative = growth inhibition, hits mostly inhibitors | 420,000 tested, 12% active | AID 686979, 2013; note: potency is the fitted concentration of half-maximal effect; % is set by controls: 0 for no effect and ±100 for the full control effect; nearly all actives have a fitted effect of over 55% in size
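Chicken DT40 Tdp1-/- cells complemented with human TDP1, 400 cells/well, exposed to compounds plus 20 nM camptothecin for at least 48 h at 37 C; viability read as ATP content by CellTiter-Glo luminescence.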
IL1B secr inh: qHTS for Inhibitors of Inflammasome Signaling: IL-1-beta AlphaLISA Primary Screen; THP-1 LPS/ATP IL-1B secretion, AlphaLISA, 16 h; active compounds read low; activity change, % at 57.5 µM; 360,000 tested, 4.7% active; AID 743279, 2014; in the data active = activity change below about -50%; inconclusive = mostly about -30% to -49%; note: % is set by controls: 0 for no effect and ±100 for the full control effect
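Secreted IL-1B measured by AlphaLISA bead assay after 16 h compound exposure of THP-1 cells; compounds (final up to 57.5 uM) added 1 h before LPS (250 ng/mL) and ATP (1.25 mM) stimulation; lower signal means less secretion.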
HepG2 viability: qHTS for Inhibitors of TGF-b: Cytotox Counterscreen. AID 588856, 2011. 410,000 tested, 0.76% active. HepG2 CAGA-GFP viability, ATP luminescence, 18 h. Potency, µM (top dose mostly 46.1 µM), for the others: top-dose activity change, negative = cytotoxicity, actives largely listed as cytotoxic; note: potency is the fitted concentration of half-maximal effect
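HepG2 CAGA-GFP cells (1000/well, DMEM with 1% FBS) received compound, then TGF-beta at 500 pg/mL final, and were incubated 18 hours at 37 degrees C. Viability was read by CellTiter-Glo luminescence. Media-only wells were set as complete cell-killing and DMSO as no toxicity.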
DT40 TDP1 no CPT: qHTS for Inhibitors of human tyrosyl-DNA phosphodiesterase 1 (TDP1): qHTS in cells in absence of CPT. Potency, µM (titrated, usually from 46.2 µM), for the others: top-dose activity change, negative = growth inhibition, actives largely listed as inhibitors. DT40 Tdp1-/- hTDP1 cells, no CPT, ATP luminescence, 48 h. 420,000 tested, 15% active. AID 686978, 2013; note: potency is the fitted concentration of half-maximal effect; % is set by controls: 0 for no effect and ±100 for the full control effect; nearly all actives have a fitted effect of over 55% in size
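Camptothecin absent (DMSO only). Human TDP1-complemented DT40 knockout cells, 400 cells/well, 37 °C for minimum 48 hr; ATP measured via CellTiter-Glo, 30 min dark incubation, luminescence.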
* marks the source's active call; other numbers are inactive results; ? = inconclusive; . = not tested or not shown; [ ] = remark or other dose. Compounds with a hit are over-represented: about 19% of the library has one in this group of screens. Unless noted, calls come from the whole dose curve; as a rule, active = well fitted curve in the direction sought with a large enough effect; inconclusive = small, poorly fitted or top-dose-only effect, or another doubt; inactive = no such curve, though single readings can be large; an effect the other way counts as inactive or inconclusive.

SMILES | TGFb inhibitor | TDP1 inh | TDP1 cell CPT | IL1B secr inh | HepG2 viability | DT40 TDP1 no CPT
COc1ccc(CC(N)c2csc(NC(=O)c3ccccc3OC)n2)cc1 (stereo not drawn) | -21.0% | . | ? | -7.4 | -49.1% | -25.3%
CCCCCCn1c(=O)n2n(c1=O)[C@@H]1CN(S(=O)(=O)c3ccc(C)cc3)C[C@]1(O)[C@@H](OC(=O)NCc1ccco1)C2 | ? | . | ? | ? | -29.4% | 23.1µM*
COc1ccc(NC(=O)N2CC[C@@]3(CCCN(S(C)(=O)=O)C3)C2)cc1 | . | . | -1.7% | . | . | -1.6%
COc1ccc(/C=N/Nc2cc(C)nc3ccc(OC)cc23)c(OC)c1 | 10µM* | 6.0% | 11.6µM* | -103.9* | -107.2% | 5.8µM*
O=C(OCC(=O)N1CCCC1)c1ccc(Cl)c([N+](=O)[O-])c1 | -2.7% | . | 2.0% | -57.3* | -4.5% | -11.5%
COc1cccc(C(=O)OC(C)C(=O)Nc2ccc3c(c2)OCO3)c1 (stereo not drawn) | -13.6% | 2.0% | 13µM* | 27.7 | -10.3% | 8.2µM*
N#CCSc1nnc(C2CCCCC2)n1Cc1ccccc1 | -19.4% | 0.0% | 10.3µM* | -6.6 | 0.9% | -21.5%
CCC(C(=O)N1CCN(c2cc(Cl)ccc2C)CC1)n1nc(C)n2c(cc3occc32)c1=O (stereo not drawn) | ? | 7.6% | ? | . | -29.5% | 14.6µM*
COc1ccccc1CN1CCC2(CC1)CCN(C(=O)c1c(C)noc1C)CC2 | . | . | 3.3% | . | . | -4.3%
CC(C)CC(=O)Nc1nc2ccc(S(=O)(=O)N3CCOCC3)cc2s1 | 1.6% | -3.1% | 13µM* | 12.9 | 0.0% | 20.6µM*
CC(C)(C)[Si](C)(C)c1c2c(nc3ccc(OCc4ccccc4)cc13)-c1cccc(=O)n1C2 | . | -0.9% | . | . | . | .
COc1ccc(CC2(CO)CCN(Cc3cnn(-c4ccccc4)c3)CC2)cc1 | 0.4% | 2.8% | ? | -95.1* | -24.0% | ?
COc1cc(/C=N/NC(=O)CCn2cnc(-c3ccccc3)c2-c2ccccc2)ccc1O | -8.5% | 7.0% | ? | -13.8 | 2.4% | 18.4µM*
COc1cccc(NC(=O)CCC(=O)N2Cc3ccccc3Oc3ncccc32)c1 | -3.0% | 7.4% | -23.6% | . | 22.0% | -17.6%
O=C1c2ccccc2C(=O)C1c1cc2ccccc2cn1 | 2.9% | -18.2% | 1.78µM* | . | 6.5% | 7.08µM*
COc1cc(/C=N/NC(=O)c2cnn3c(C)cc(-c4ccccc4)nc23)ccc1O | 10.7% | 0.0% | 23.1µM* | -57.3* | 7.7% | 16.4µM*
CCN(CC)CCCNC(=O)c1nn(-c2ccc(OC)c(Cl)c2)c(=O)c2c1c1ccccc1n2C | 0.1% | -7.0% | ? | . | -75.2% | 16.4µM*
COc1cccc(F)c1C(C[N+](=O)[O-])c1c(N)n(C)c(=O)n(C)c1=O (stereo not drawn) | 3.98µM* | -0.6% | 4.61µM* | -99.9* | -123.0% | 2.31µM*
Cc1cc2oc(=O)cc(CN3CCN(C/C=C/c4ccccc4)CC3)c2cc1O | . | -1.0% | . | . | . | .
COc1ccc2[nH]c(-c3cccc(F)c3)cc(=O)c2c1 | ? | 7.1%[234 µM] | 0.326µM* | 27.0 | -0.4% | 0.231µM*
CCC(C)NC(=O)CCCN1C(=O)CCn2nc(-c3cccn3C)cc21 (stereo not drawn) | -5.7% | 5.3% | -11.4% | . | 1.4% | 0.2%
O=C(CCCSc1nc2ccccc2c(=O)[nH]1)c1ccccc1 | -13.3% | 2.6% | ? | 42.9 | -7.4% | 14.6µM*
CCc1nc2ccc(C(=O)NCCOc3ccc(OC)cc3)cn2c1N(CC)Cc1cccc(Br)c1 | ? | . | 18.4µM* | -69.3* | -30.9% | 20.6µM*
Cc1ccc(-c2nc(=S)c3c(n2Cc2ccco2)CCCC3)cc1 | -2.2% | 3.4% | ? | 29.7 | 0.8% | ?
O=C(Nc1ccccc1)Nc1cccn(Cc2c(F)cccc2Cl)c1=O | ? | 6.0% | -25.1% | -61.0* | -27.3% | ?
SMILES | TGFb inhibitor | TDP1 inh | TDP1 cell CPT | IL1B secr inh | HepG2 viability | DT40 TDP1 no CPT
COc1ccc(CNC(=O)CN(c2ccc(C)cc2)S(=O)(=O)c2c(C)n[nH]c2C)cc1 | ? | 0.0% | -10.9% | . | -23.5% | ?
CCCN(CCC)C(=O)c1ccc2c(c1)N(CC)C(=O)c1ccccc1S2(=O)=O | 4.4% | . | ? | -6.7 | 11.7% | ?
COC(=O)CNC(=O)Nc1cc(C(=O)NCc2ccc(C)cc2)ccc1N1CCCC1 | -10.9% | -1.2% | 2.0% | . | -9.9% | -21.5%
CC1CCN(c2nn3c(=O)c(C(=O)NCc4ccc(Cl)cc4)cnc3s2)CC1 | ? | -2.6% | -6.4% | . | -1.8% | 3.7%
COc1cccc(C(=O)Nc2ccc(NC(=O)c3ccco3)nc2)c1 | -9.0% | 1.9% | -13.9% | 1.9 | -9.5% | ?
C/C(=N\Nc1ccc(S(=O)(=O)Nc2ccccc2)cc1[N+](=O)[O-])c1ccc(N2CCOCC2)cc1 | -14.5% | 7.2% | 14.6µM* | 0.0 | -10.3% | 2.59µM*
CCOC(=O)C(CC)Sc1nnc(COc2ccc(C)cc2)n1-c1ccccc1 (stereo not drawn) | -10.7% | -3.3% | 20.6µM* | 0.5 | 2.6% | ?
COc1ccccc1N1CCN(C(=O)CCNS(=O)(=O)c2cc(Br)cnc2N)CC1 | -14.4% | 4.0% | 18.4µM* | 1.9 | -8.0% | ?
CC1(OC(=O)CCc2ccccc2)C(=O)C=C2C=C(c3ccc(C#N)cc3)OC=C2C1=O (stereo not drawn) | . | 1.9% | . | . | . | .
COc1ccc(N2CCN(C(=O)c3cccc(NC(=O)c4nsc5ccccc45)c3)CC2)cc1 | -0.3% | 8.1% | 14.6µM* | . | -22.7% | 11.6µM*
CC(C)Oc1ccc(CN=C(N)N=C(N)N)cc1Cl | -11.2% | -1.4% | ? | -27.5 | -15.8% | 13µM*
Nc1ccc(C(=O)Nc2ccc3cc(S(=O)(=O)O)ccc3c2)cc1 | -6.0% | . | -1.0% | 3.4 | 1.9% | -6.5%
COc1cc(CN(C(=O)c2ccc(Cl)cc2)C2CCS(=O)(=O)C2)cc(OC)c1OC (stereo not drawn) | -12.5% | 4.9% | 0.4% | . | 2.8% | -3.6%
